Consider 61 molecules from PubChem BioAssay AID504582 (Broad Institute, 2011).

The whole screen tested about 340,000 compounds, of which about 2,300 (0.68%) were called active. Many of the other results were omitted from the sample, so actives are more common in it than they were. A number with no mark means an inactive call. No stated cut-off is given here; in the data, active means growth rescue above about 28% (passing the limit was not always enough); inconclusive means no clear call, values can overlap the other calls.

The experiment can be described thus: rescue of yeast from PfHsp40 toxicity, primary screen, S. cerevisiae, ATP luminescence (AID 504582).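 Further: yeast W303a lacking pdr1 and pdr3 grown in galactose medium; growth measured after three days at 30 °C.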 Particulars: S. cerevisiae expressing PfHsp40, growth rescue, at 12.5 µM, stronger effect = higher value.
Regarding `COC(=O)C1=NNC2(c3ccc(C)cc3)C(=O)N(c3cccc(C)c3C)C(=O)C12` (stereo unspecified), the growth rescue is -0.596%.

For the molecule `CCOC(=O)c1c(NC(=O)NC(C)(C)C)sc2c1CCN(C)C2`, the growth rescue is -1.54%.

Regarding `Cn1c(=O)n(C)c2cc(C(=O)Nc3ccc(Br)cc3)ccc21`, the growth rescue is -1.51%.

On to `O=S(=O)(NC1CCCCC1N1CCCCC1)c1ccc(Cl)cc1` (stereo unspecified), for which the growth rescue is 1.55%.

For the molecule `O=C(CN1CCCC1)Nc1sc2c(c1C(=O)Nc1ccccc1)CCCC2`, the growth rescue was 0.179%.

For `CCCCCC(O)c1cccc(OCc2ccc3ccccc3n2)c1` (stereo unspecified), the growth rescue is 57.6% (active).

`O=C(O)c1ccc(N/N=C/c2cn(-c3ccccc3)nc2-c2cccs2)cc1`: the growth rescue was 0.668%.

`CN(C)CCCn1c(SCCN2C(=O)c3ccccc3C2=O)nc2ccccc2c1=O`: the growth rescue was -0.077%.

As for `COc1ccc(C(=O)NC(=S)NNC(=O)CCc2ccccc2)cc1`, the growth rescue is 277% (active).

`Cc1cccc(N2C(=O)c3ccc(C(=O)Nc4cccc(C(=O)O)c4)cc3C2=O)c1`: the growth rescue is -0.247%.

On to `O=C(c1ccc2c(c1)OCO2)N1CCNc2ccccc2C1`, for which the growth rescue is -1.38%.

With `CCCc1nc(SCC(=O)Nc2ccc(S(=O)(=O)N(C)C)cc2)c2ccccc2n1`, the growth rescue is 56.5% (active).

`CCOc1ccccc1Oc1cn[nH]c1-c1ccc(OC)cc1O`: the growth rescue was 125% (active).

For the molecule `CCCCCN1CC(O)=C(c2ccccc2)C1=N`, the growth rescue is 1.8%.

In the case of `C/C(Cn1nnc2ccccc21)=N\OC(=O)c1cc(F)c(F)cc1Cl`, the growth rescue is 0.415%.

Regarding `CCc1ccccc1NC(=O)CSc1nnc(-c2ccncc2)o1`, the growth rescue is -0.233%.

On to `NC(=O)Cn1nc([N+](=O)[O-])nc1Oc1ccc(Br)cc1`, for which the growth rescue is 1.81%.

As to `Cc1nn(Cc2ccc(Cl)cc2)c(Cl)c1/C=N/NC(=O)CNc1ccccc1F`, the growth rescue is -0.219%.

Consider `Cn1c(CCc2ccccc2)nnc1SCC(N)=O`, for which the growth rescue is 0.061%.

In the case of `CCCCNc1c(-c2ccc(OC)c(Sc3ccc(OC)cc3)c2)nc2ccc(Cl)cn12`, the growth rescue is 19.1%.

With `Cn1ccc(=Nc2ccc(NC(=O)c3ccc(N=c4ccn(C)c5ccc([N+](=O)[O-])cc45)cc3)cc2)cc1`, the growth rescue is 236% (active).

Take `COC(=O)C1=C(NC(=O)C(C)(C)C)CCS1`: the growth rescue is -1.07%.

In the case of `CSc1ccc(/C=N/NC(=O)c2cccc(Cl)c2)cc1`, the growth rescue is 40.3% (active).

Take `O=C(Nc1ccc2ccccc2c1)/C(=C/c1cccc(Br)c1)NC(=O)c1ccco1`: the growth rescue is 1.72%.

With `COc1cccc(C2c3[nH]c4ccccc4c3CCN2Cc2cccc(C)n2)c1` (stereo unspecified), the growth rescue is 1.72%.

With `O=C(NC1=CC(=O)c2ccccc2C1=O)c1ccccc1`, the growth rescue was 300% (active).

Turning to `CCN(CC(=O)Nc1c(F)cccc1F)C(=O)CN1c2cccc3cccc(c23)S1(=O)=O`, the growth rescue was 0.416%.

As for `COc1cc(NC(=O)COc2ccccc2Cl)ccc1NC(=O)C(C)C`, the growth rescue is 1.17%.

Regarding `COc1ccccc1OCC(=O)Nc1c2c(nn1-c1ccc(F)cc1)CS(=O)(=O)C2`, the growth rescue is 3.47%.

In the case of `COC(=O)[C@@H]1C[C@@]2(O)[C@H](O)[C@H](O)[C@H](O)C[C@H]2N1Cc1ccc(C)s1`, the growth rescue was -1.59%.

On to `Cc1ccc(Cc2cncc(O)c2)cc1S(=O)(=O)O`, for which the growth rescue was -2.67%.

With `CCC/C(=N\O)c1c[nH]c2ccccc12`, the growth rescue was 0.247%.

With `O=C(NN=Cc1ccccc1)c1ccccc1`, the growth rescue is 0.391%.

For the molecule `O=C1CC(=O)Nc2cc(S(=O)(=O)N3CCN(c4cccc(C(F)(F)F)c4)CC3)ccc2N1`, the growth rescue is -1.27%.

On to `COc1cc(C)cc(CN2CCC(Cc3ccccc3)CC2)c1O`, for which the growth rescue was 0.509%.

As for `CCCS(=O)(=O)N1CCN=C1SCc1cccc(F)c1`, the growth rescue is 0.879%.

`Cc1ccsc1/C=N/n1c(=S)[nH]nc(C)c1=O`: the growth rescue is -0.774%.

With `O=S(=O)(NCCCc1ccccc1)c1ccc(Br)cc1`, the growth rescue was 7.99%.

Regarding `O=S(=O)(c1ccc(Br)cc1)n1ccc2ccccc21`, the growth rescue is 17.1%.

Take `CN(C)C(=O)CCC(=O)N1CCCCC1C(=O)Nc1ccc(Oc2ccccc2F)cc1` (stereo unspecified): the growth rescue was 141% (active).

Take `Cc1ccc2c(c1)C(c1ccccc1)N(C(=O)c1ccc(S(=O)(=O)N3CCOCC3)cc1)CC(=O)N2` (stereo unspecified): the growth rescue was 72.7% (active).

As for `COc1ccc(CCNc2nc(C)cc(C)n2)cc1OC`, the growth rescue is 0.933%.

On to `COc1ccccc1/C=N\Nc1cc(C)nc(-n2nc(C)cc2C)n1`, for which the growth rescue is 143% (active).

On to `NC(=O)C1CCN(C(=O)c2cn(-c3ccccc3)nc2-c2cccnc2)CC1`, for which the growth rescue is -1.23%.

Take `Cc1ccc(NC(=O)CN(C)C(=O)COC(=O)C(C)(C)Oc2ccc(Cl)cc2)cc1`: the growth rescue is -0.952%.

As to `CCOc1ccc(S(=O)(=O)n2ccnc2)c2ccccc12`, the growth rescue is -0.0665%.

With `CCCc1nnc(NC(=O)CCC(=O)NC2CC2)s1`, the growth rescue is 0.339%.

On to `CC/C(=N\NC(=O)c1ccccc1Cl)c1ccc(Br)s1`, for which the growth rescue was -0.619%.

Take `O=C(O)CCCCOn1ccnc1`: the growth rescue is -2.14%.

As for `COc1ccc2c(c1)CCc1c(C(=O)N3CCc4ccccc4C3)noc1-2`, the growth rescue was 182% (active).

Turning to `COc1ccccc1C(=O)Nc1ccc(OCc2nnc3c4ccccc4c(C)nn23)cc1`, the growth rescue was 1.5%.

Turning to `Cc1c(NS(=O)(=O)c2cc(C(=O)NCCc3ccc(F)cc3)cc(Cl)c2Cl)c(=O)n(-c2ccccc2)n1C`, the growth rescue was -0.709%.

Regarding `Nc1cc(N)nc(SCC(=O)Nc2cccc(S(=O)(=O)N3CCCCC3)c2)n1`, the growth rescue was 0.009%.

As for `CC/C(=C\c1ccc(Cl)cc1)c1ccncc1`, the growth rescue is 0.0255%.

Turning to `CCOc1cccc(NC(=O)Cn2nc(-c3ccc4c(c3)OCCO4)ccc2=O)c1`, the growth rescue is 1.19%.

In the case of `C#CCOCCOCCOCCNc1nc(N2CCN(C(=O)[C@H](C(C)C)n3cc(CCO)nn3)CC2)nc(N2CCN(C(=O)[C@H](C(C)C)n3cc(CCO)nn3)CC2)n1`, the growth rescue is -2.28%.

As to `Cc1c(NC(=O)CSc2cccc3cccnc23)c(=O)n(-c2ccccc2)n1C`, the growth rescue is 5.35%.

For `O=C1Nc2cc(Cl)c(Cl)cc2N(O)N1c1cc(Cl)cc(Cl)c1`, the growth rescue is 7.24%.

`CC(=NCc1ccc2c(c1)OCO2)c1c(O)[nH]c(=O)[nH]c1=O`: the growth rescue was -0.437%.

For `O=C(NCCCN1CCOCC1)c1cc(-c2ccc(Cl)cc2)on1`, the growth rescue was 0.597%.

Turning to `COc1cc(/C=N/O)cc(Br)c1OS(=O)(=O)c1ccc(C)cc1`, the growth rescue is -0.295%.
